Source: ChEMBL document CHEMBL3988442, “University of Dundee, Small-Polar-MMV Screening Library” (2021)
Screen size: about 48,000 compounds; about 13,000 (27%) showed an effect of 50% or more. The list shows a part of the results.

tested on: Wolbachia pipientis; test: Anti-Wolbachia Cell-Based Screen; assay type: functional; design: scale not given: in the data most compounds retested in dose-response had high values; conditions: 5 µM

First: CN(C)c1nccc(C2CN(c3ccccc3)CCO2)n1 (stereo not given)
Second: CC(=O)N1CCOC(c2ccnc(N(C)C)n2)C1 (stereo not given)
The “Percent Effect” value of the first is higher: 99.49% for the first, 93.18% for the second.

First: Cc1n[nH]c(C2CN(C(=O)c3ccoc3C)CCO2)n1 (stereo not given)
Second: Cc1n[nH]c(C)c1Sc1ccccc1NC(=O)N1CCOCC(O)C1 (stereo not given)
The “Percent Effect” value of the first is lower: -42.67% for the first, -4.124% for the second.

First: CN(C)c1nccc(N(C)C2CCOCC2)n1
Second: O=C(c1ccco1)N(CC(F)(F)F)C1CCOCC1
The “Percent Effect” value of the first is higher: 2.354% for the first, -3.164% for the second.

Going from `c1ccc(C2CN(c3ncnc4[nH]cnc34)CCO2)cc1` (stereo not given) to `O=C(NC1CCN(c2ccc(-c3ccccc3F)nn2)C1)c1ccc[nH]1` (stereo not given), the “Percent Effect” value falls from 11.05% to 5.245%.

Compared with `COCCn1cc(C(=O)N2CCCC2c2ccc(F)cc2)ccc1=O` (stereo not given), `COc1cccc(C2CCN2C(=O)c2cc(C(C)C)on2)c1` (stereo not given) is higher in “Percent Effect” value: -7.034% for the first, 21.92% for the second.

Going from `COC(=O)NCCC(=O)NC(c1ccc(Cl)cc1)C(F)(F)F` (stereo not given) to `CC(Oc1ccccc1C(F)(F)F)C(=O)NCCCC(N)=O` (stereo not given), the “Percent Effect” value falls from -2.05% to -9.185%.

Going from `COc1ccccc1CN1C[C@@H](F)[C@@H](OCc2nc3cnccc3[nH]2)C1` to `COc1ccccc1CC1CCN(C(=O)CCc2ccccn2)CC1`, the “Percent Effect” value falls from -3.752% to -10.18%.

Going from `Cc1cc(C)n(CCN2CCN(C(=O)c3cc4ccccc4o3)CC2)n1` to `CCOC(C)c1nc(CN2CCN(Cc3cccnc3)CC2)cs1` (stereo not given), the “Percent Effect” value falls from 9.033% to -1.889%.

Going from `CC(C)c1cc(CSCCC(=O)O)no1` to `CC(C)c1cc(COCCC(=O)O)no1`, the “Percent Effect” value rises from 33.59% to 121.8%.

Going from `COC(=O)C(C)N(Cc1cc(C)on1)C1CC1` (stereo not given) to `COCC(C)NC(=O)N(C)Cc1cc(C)on1` (stereo not given), the “Percent Effect” value rises from -2.266% to -2.25%.

First: CC(C)c1cc(COCCCC(=O)O)no1
Second: CC(C)OCCC(=O)N(C)CCCc1cc(-c2ccccc2)no1
The “Percent Effect” value of the first is higher: 94.89% for the first, 2.535% for the second.

Going from `O=S1(=O)CCC(n2nc(Cc3cccs3)nc2-c2cnccn2)C1` (stereo not given) to `CNC(=O)c1nc2c(s1)CCN(C(=O)c1cccnc1)CC2.O=C(O)C(F)(F)F`, the “Percent Effect” value rises from -137.3% to -13.23%.

Going from `CS(=O)(=O)N1CCC(CNc2c(Cl)cccc2C#N)CC1` to `CS(=O)(=O)N1CCC(CNc2cc(Cl)ccc2C#N)CC1`, the “Percent Effect” value rises from 98.55% to 125.4%.

First: N#Cc1ccc(Cl)cc1NCC1CCOC1 (stereo not given)
Second: N#Cc1ccc(Cl)cc1NCC1CC1
The “Percent Effect” value of the first is lower: 108.5% for the first, 111.8% for the second.

First: N#Cc1ccc(NCCCOCC2CCOC2)c(F)c1 (stereo not given)
Second: N#Cc1cc(F)ccc1NCC1CCS(=O)(=O)CC1
The “Percent Effect” value of the first is higher: -19.41% for the first, -20.22% for the second.

Going from `CN(c1ccc(CNc2c(Cl)cccc2C#N)cc1)S(C)(=O)=O` to `CCS(=O)(=O)c1ccc(CNc2c(Cl)cccc2C#N)cc1`, the “Percent Effect” value falls from 0.1811% to -6.207%.

First: N#Cc1ccc(Cl)cc1N1CCC(OC2CCOCC2)CC1
Second: N#Cc1cc(F)ccc1NCC1CCN(S(=O)(=O)C(F)F)CC1
The “Percent Effect” value of the first is higher: 1.592% for the first, -12.01% for the second.

Compared with `CS(=O)(=O)N1CCC(Nc2ccnc3ccc(Cl)cc23)CC1`, `Cc1cccc(CN2C[C@@H]3CCCO[C@@H]3[C@H](Nc3ccccn3)C2)n1` is higher in “Percent Effect” value: -4.778% for the first, 113.7% for the second.

First: N#Cc1cc(C(F)(F)F)ccc1NCC1CCS(=O)(=O)CC1
Second: Cc1nn(C)c(C)c1NC(=O)CNc1cc(C(F)(F)F)ccc1F
The “Percent Effect” value of the first is lower: -17.13% for the first, -4.216% for the second.

Going from `CN(CC1CCCCO1)C(=O)c1ccnc(OC2CCC2)c1` (stereo not given) to `O=C(N[C@@H]1CN(Cc2ccccc2)C[C@@H]2CCCO[C@@H]21)C1CC1.O=C(O)C(F)(F)F`, the “Percent Effect” value falls from 4.497% to -2.249%.

First: Cc1nc(C)c(CNC(=O)NC2CC(C)(C)OC2(C)C)s1 (stereo not given)
Second: O=C(Nc1ccccc1OCc1ccccn1)NC1CCOCC1
The “Percent Effect” value of the first is lower: -7.711% for the first, 8.72% for the second.

Going from `O=C(Nc1ccccc1OCCc1ccccn1)N1CC[C@@H](O)C1` to `O=C(Nc1ccccc1OCCc1ccccn1)N1CCOCC(O)C1` (stereo not given), the “Percent Effect” value falls from 116.1% to 83.92%.

Compared with `C=C(C)COc1ccccc1NC(=O)N1CCOCC(CO)C1` (stereo not given), `O=C(Nc1ccccc1OCCc1ccccn1)N1CCOCC1` is higher in “Percent Effect” value: -7.017% for the first, 129.1% for the second.

Compared with `COc1ccc(Oc2ncccc2NC(=O)N2CCOCC2)cc1`, `O=C(Nc1ccccc1OCCc1ccccn1)NC1CCOCC1` is lower in “Percent Effect” value: 2.048% for the first, -2.172% for the second.

First: CC(C)CC(=O)N[C@H](C)c1c(-c2ccc(Cl)cc2)noc1C(=O)O.Cl
Second: Cc1noc(C)c1CN1C[C@@H]2CCCO[C@@H]2[C@H](Nc2ccccn2)C1.O=C(O)C(F)(F)F.O=C(O)C(F)(F)F
The “Percent Effect” value of the first is lower: -0.2726% for the first, 91.6% for the second.

First: Cc1ccc(C)c(-n2ccc3nc(N4CCCC4)ncc3c2=O)c1
Second: Cc1ccc(N[C@@H]2CN(Cc3cc(C)on3)C[C@@H]3CCCO[C@@H]32)nn1.O=C(O)C(F)(F)F.O=C(O)C(F)(F)F
The “Percent Effect” value of the first is lower: -2.601% for the first, 92.65% for the second.

First: Cn1cc(CN2C[C@@H]3CCCO[C@@H]3[C@H](NC(=O)CC3CC3)C2)cn1.O=C(O)C(F)(F)F
Second: Cc1ccc(CN2C[C@@H]3CCCO[C@@H]3[C@H](NS(C)(=O)=O)C2)o1.O=C(O)C(F)(F)F
The “Percent Effect” value of the first is lower: -5.365% for the first, -4.883% for the second.

In the case of `O=C(N[C@@H]1CN(c2ncccn2)C[C@@H]2CCCO[C@@H]21)c1ccncc1.O=C(O)C(F)(F)F.O=C(O)C(F)(F)F`, the “Percent Effect” value is reported as -5.975%.
